ATXN viability = viability counter-screen for ATXN expression inhibitors; 0.49% of 400,000 active; Potency, µM (series often up to 56.7 µM), most hits filed as cytotoxic; S2 cells (HEK-293 line with an ATXN2-luciferase reporter) viability, CellTiter-Fluor protease fluorescence, 24 h; note: nearly all actives have a fitted effect of over 40% in size
DT40 TDP1 CPT = DT40-hTDP1 cell growth loss with CPT; Potency, µM (highest dose often 46.2 µM), usual class: inhibitors; AID 686979; chicken DT40 Tdp1-/-;hTDP1 cells + 20 nM CPT, ATP luminescence, 48 h; 12% of 420,000 active; note: nearly all actives have a fitted effect of over 55% in size
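Chicken DT40 Tdp1-/- cells stably complemented with human TDP1 were seeded at 400 cells/well in medium containing 20 nM camptothecin, exposed to pin-transferred compounds, and grown at 37 °C for at least 48 hr. Viability was read as ATP luminescence.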
DT40 TDP1 no CPT = qHTS for Inhibitors of human tyrosyl-DNA phosphodiesterase 1 (TDP1): qHTS in cells in absence of CPT; DT40 Tdp1-/- hTDP1 cells, no CPT, ATP luminescence, 48 h; 15% of 420,000 active; Potency, µM (highest dose often 46.2 µM), hits mostly inhibitors; note: nearly all actives have a fitted effect of over 55% in size
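Chicken DT40 Tdp1-/- cells stably complemented with human TDP1 were seeded at 400 cells/well with DMSO in place of 20 nM camptothecin. After compound pinning, cells grew at least 48 hr at 37 °C; viability read by CellTiter-Glo luminescence.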
ATXN2 expr inh = inhibitors of ATXN2 expression; HEK-293 ATXN2-luciferase reporter, luminescence, 24 h; Potency, µM (doses to about 57 µM), usual class: inhibitors; 0.72% of 360,000 active; note: nearly all actives have a fitted effect of over 55% in size
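qHTS (up to 57 uM final) was run with 24 h compound exposure of reporter cells at 37 °C. Each well was multiplexed: SteadyGlo luminescence measured ATXN2-luciferase expression after a fluorogenic Gly-Phe-AFC viability readout (25 uM final).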
HepG2 tox = kills HepG2 cells in TGF-b inhibitor counter-screen. HepG2 CAGA-GFP viability, ATP luminescence, 18 h. Potency, µM (titrated, usually from 46.1 µM), hits mostly cytotoxic. 0.76% of 410,000 active
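HepG2 CAGA-GFP cells (1000/well, DMEM with 1% FBS) received compound, then TGF-beta at 500 pg/mL final, and were incubated 18 hours at 37 degrees C. Viability was read by CellTiter-Glo luminescence. Media-only wells were set as complete cell-killing and DMSO as no toxicity.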
TGFb SMAD3 inh = inhibitors of TGF-b signaling. HepG2 CAGA-GFP TGF-b/SMAD3 reporter, GFP fluorescence, 18 h; TGF-beta stimulated, 500 pg/mL final. Potency, µM (highest dose often 46.1 µM), hits mostly inhibitors. 1.2% of 410,000 active. AID 588855; note: nearly all actives have a fitted effect of over 65% in size
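Read-out: total well GFP (ex488/em500-530) summed from mean per-cell fluorescence. Cells: HEPG2 CAGA-GFP, 1% FBS DMEM, 18 h at 37 degrees C with 500 pg/mL final TGF-beta. Unstimulated wells served as the full-inhibition control; stimulated DMSO wells = 0%.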
A number is an active result; [ ] = remark or other dose. Rows were chosen to be rich in hits. Some 17% of all compounds tested hit in one or more screens of this group. Calls come from the whole dose curve; as a rule, active = well fitted curve in the direction sought with a large enough effect; inconclusive = small, poorly fitted or top-dose-only effect, or another doubt; inactive = no such curve, though single readings can be large; an effect the other way counts as inactive or inconclusive.

Screening CC1CCN(C(=O)/C(=C\c2cccs2)NC(=O)c2ccccc2)CC1 returned ATXN viability inactive, DT40 TDP1 CPT inactive, DT40 TDP1 no CPT inconclusive, ATXN2 expr inh inactive, HepG2 tox inactive and TGFb SMAD3 inh inactive.
Screening C#CC(CC)(CC)NC(=S)Nc1ccc(S(N)(=O)=O)cc1 returned ATXN viability inactive, DT40 TDP1 CPT inactive, DT40 TDP1 no CPT inconclusive, ATXN2 expr inh inactive, HepG2 tox inactive and TGFb SMAD3 inh inactive.
Screening COc1ccc(-n2cc(CN[C@H]3CCCCNC3=O)c(-c3cccc(F)c3)n2)cc1 returned ATXN viability inactive, DT40 TDP1 CPT 5.8µM, DT40 TDP1 no CPT 5.8µM, ATXN2 expr inh inactive, HepG2 tox inactive and TGFb SMAD3 inh inconclusive.
COC(=O)C1=C(C)NC(=S)NC1c1ccc(-c2cc(Cl)ccc2Cl)o1 (centres undefined) was read as ATXN viability inactive, DT40 TDP1 CPT 6.51µM, DT40 TDP1 no CPT 5.8µM, ATXN2 expr inh inactive, HepG2 tox inactive and TGFb SMAD3 inh inconclusive.
C/C(=N\NS(=O)(=O)c1cccc([N+](=O)[O-])c1)c1cccnc1 was read as ATXN viability inactive, DT40 TDP1 CPT inactive, DT40 TDP1 no CPT inactive, ATXN2 expr inh inactive, HepG2 tox inactive and TGFb SMAD3 inh inactive.
Screening COc1ccc(CNC(=O)c2cc(-c3cccs3)nc3ccccc23)c(OC)c1 returned ATXN viability inactive, DT40 TDP1 CPT 2.59µM, DT40 TDP1 no CPT inconclusive, ATXN2 expr inh inactive, HepG2 tox inactive and TGFb SMAD3 inh inactive.
COc1ncc2nc(CCc3ccccc3)c(=O)n(Cc3cccs3)c2n1 was read as DT40 TDP1 CPT inconclusive and DT40 TDP1 no CPT 20.6µM.
Screening Cc1onc(-c2ccccc2Cl)c1C(=O)N1CCCc2ccccc21 returned ATXN viability inactive, DT40 TDP1 CPT inconclusive, DT40 TDP1 no CPT inconclusive, ATXN2 expr inh inconclusive, HepG2 tox inactive and TGFb SMAD3 inh inactive.
`C/C(=N\Nc1ccccn1)c1ccc(S(=O)(=O)NCc2ccco2)cc1` gave ATXN viability inactive, DT40 TDP1 CPT inactive, DT40 TDP1 no CPT inconclusive, ATXN2 expr inh inactive, HepG2 tox inactive and TGFb SMAD3 inh inactive.
Cc1ccc(NC(=O)/C(C#N)=C/c2cc(C)n(-c3ccc(N4CCOCC4)c([N+](=O)[O-])c3)c2C)c(C)c1 was read as ATXN viability inactive, DT40 TDP1 CPT 7.3µM, DT40 TDP1 no CPT 8.2µM, ATXN2 expr inh inconclusive, HepG2 tox inactive and TGFb SMAD3 inh inactive.
Cn1c(=S)[nH]c2cc(C(=O)N3CCN(Cc4cccs4)CC3)ccc2c1=O was read as DT40 TDP1 CPT inconclusive, DT40 TDP1 no CPT inconclusive, HepG2 tox inactive and TGFb SMAD3 inh inactive.
Screening COC(=O)[C@H](Cc1ccccc1)NC(=O)NCCc1ccc(OC)cc1 returned ATXN viability inactive, DT40 TDP1 CPT inactive, DT40 TDP1 no CPT inactive, ATXN2 expr inh inactive, HepG2 tox inactive and TGFb SMAD3 inh inactive.
Screening C=CCNC(=S)NCC1COc2ccccc2O1 (centres undefined) returned ATXN viability inactive, DT40 TDP1 CPT inactive, DT40 TDP1 no CPT inconclusive, ATXN2 expr inh inactive, HepG2 tox inactive and TGFb SMAD3 inh inconclusive.
For Cc1ccsc1/C=C/c1ccc2cccc(O)c2n1 the results were ATXN viability inconclusive, DT40 TDP1 CPT inconclusive, DT40 TDP1 no CPT 23µM, ATXN2 expr inh inactive, HepG2 tox inactive and TGFb SMAD3 inh inconclusive.
`CC1Oc2ccc(C#N)cc2N(Cc2ccccc2OC(F)(F)F)C1=O` (centres undefined) gave ATXN viability inactive, DT40 TDP1 CPT inactive, DT40 TDP1 no CPT inactive, ATXN2 expr inh inactive, HepG2 tox inactive and TGFb SMAD3 inh inactive.
Screening Cc1ccc(N(C)S(=O)(=O)c2c(C)noc2/C=C/N(C)C)cc1 returned ATXN viability inconclusive, DT40 TDP1 CPT 18µM, DT40 TDP1 no CPT inconclusive, HepG2 tox inactive and TGFb SMAD3 inh inactive.
CC1CCN(C(=O)c2ccc([N+](=O)[O-])o2)CC1 was read as ATXN viability inactive, DT40 TDP1 CPT inconclusive, DT40 TDP1 no CPT inactive, ATXN2 expr inh inactive, HepG2 tox inactive and TGFb SMAD3 inh inactive.
Screening CN(C)S(=O)(=O)c1ccc(C(=O)Nc2nnc(-c3ccco3)o2)cc1 returned ATXN viability inactive, DT40 TDP1 CPT 20.6µM, DT40 TDP1 no CPT inconclusive, ATXN2 expr inh inactive, HepG2 tox inactive and TGFb SMAD3 inh inactive.
COCCCNC(=O)c1ccc(Cn2c(=O)c3ccccc3n(Cc3ccccc3C#N)c2=O)cc1 was read as ATXN viability inactive, DT40 TDP1 CPT 16.4µM, DT40 TDP1 no CPT inconclusive, ATXN2 expr inh inconclusive, HepG2 tox inactive and TGFb SMAD3 inh inactive.
Screening CCOC(=O)C1(C)CCCN(C(=O)c2cc(F)ccc2C)C1 (centres undefined) returned ATXN viability inactive, DT40 TDP1 CPT inactive, DT40 TDP1 no CPT inactive, ATXN2 expr inh inactive, HepG2 tox inactive and TGFb SMAD3 inh inactive.
Cc1ccc(-c2nc(SC(C)C(=O)c3c(N)n(C)c(=O)n(C)c3=O)n[nH]2)cc1 (centres undefined) was read as ATXN viability inactive, DT40 TDP1 CPT inconclusive, DT40 TDP1 no CPT 23.1µM, ATXN2 expr inh inactive, HepG2 tox inactive and TGFb SMAD3 inh inactive.
`Cc1nc(CC(=O)NCC2Cc3cc(F)cc(-c4ccc(F)c(C)c4)c3O2)cs1` (centres undefined) gave ATXN viability inactive, DT40 TDP1 CPT inactive[9.04 µM] and DT40 TDP1 no CPT 13µM.
Screening CC(=O)Nc1ccc(-c2csc(N/N=C(/C)c3ccccc3)n2)cc1 returned ATXN viability inactive, DT40 TDP1 CPT 20.6µM, DT40 TDP1 no CPT 9.2µM, ATXN2 expr inh inactive, HepG2 tox inactive and TGFb SMAD3 inh inactive.
Screening CCn1cc(C(=O)N(C)CC(OC)OC)c(=O)c2cc(S(=O)(=O)N3CCOCC3)ccc21 returned ATXN viability inactive, DT40 TDP1 CPT inactive, DT40 TDP1 no CPT inactive, HepG2 tox inactive and TGFb SMAD3 inh inactive.
For CN(CC(=O)Nc1ccc(Cl)cc1)C(=O)CNC(=O)c1cccs1 the results were ATXN viability inactive, DT40 TDP1 CPT inactive, DT40 TDP1 no CPT inactive, HepG2 tox inactive and TGFb SMAD3 inh inactive.
`CCn1c(-c2ccc(N(C)C)cc2)nc2ccccc21` gave ATXN viability inactive, DT40 TDP1 CPT 11.6µM, DT40 TDP1 no CPT 3.66µM, ATXN2 expr inh inactive, HepG2 tox inactive and TGFb SMAD3 inh inconclusive.
Screening O=c1c(-c2ccc(Cl)cc2)nc2cnc(N3CCOCC3)nc2n1-c1ccccc1 returned DT40 TDP1 CPT inactive and DT40 TDP1 no CPT inactive.
Screening Brc1cccc(C=Nc2cccc3ncccc23)c1 returned ATXN viability inactive, DT40 TDP1 CPT inactive, DT40 TDP1 no CPT inactive, HepG2 tox inactive and TGFb SMAD3 inh inactive.

Screens deposited in PubChem BioAssay by National Center for Advancing Translational Sciences (NCATS).
